Among the data in PubChem BioAssay AID639 (Emory University Molecular Libraries Screening Center, 2007) are coactivator binding (% of control) values, retold here.

In all, about 86,000 compounds went through this assay and about 1,200 (1.4%) were called active. No stated cut-off is given here; in the data, active means activity above about 200%; inactive means the rest. Many of the other results were omitted from the sample, so actives are more common in it than they were.

Sequence of Estrogen receptor (Homo sapiens) (P03372 whole entry, looked up, the tested form may be a part): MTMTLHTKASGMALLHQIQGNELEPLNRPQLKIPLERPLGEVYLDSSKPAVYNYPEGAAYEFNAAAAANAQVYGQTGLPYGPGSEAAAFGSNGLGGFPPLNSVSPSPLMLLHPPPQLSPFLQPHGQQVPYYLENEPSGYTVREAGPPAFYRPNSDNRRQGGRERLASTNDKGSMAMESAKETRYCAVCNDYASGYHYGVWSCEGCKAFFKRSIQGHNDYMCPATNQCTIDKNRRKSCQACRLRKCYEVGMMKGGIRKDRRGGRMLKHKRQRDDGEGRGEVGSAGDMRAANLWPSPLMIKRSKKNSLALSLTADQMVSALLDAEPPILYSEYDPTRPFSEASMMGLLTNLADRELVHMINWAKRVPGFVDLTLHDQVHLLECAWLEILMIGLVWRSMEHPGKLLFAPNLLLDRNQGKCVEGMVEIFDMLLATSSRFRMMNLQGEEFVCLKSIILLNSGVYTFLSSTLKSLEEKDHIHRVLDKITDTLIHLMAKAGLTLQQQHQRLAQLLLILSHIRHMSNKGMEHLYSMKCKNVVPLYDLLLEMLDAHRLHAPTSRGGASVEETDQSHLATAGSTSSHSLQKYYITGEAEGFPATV

The experiment concerns the target Estrogen receptor (Homo sapiens) (UniProt P03372). Description: enhancers of ERα–SRC-1 coactivator binding, primary screen, biochemical, TR-FRET, ERα LBD, low estradiol (AID 639).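 Further: binding measured in presence of low estradiol as agonist stimulus; 0% = peptide alone without receptor and 100% = receptor with peptide.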 The note with it: TR-FRET ERalpha-LBD/SRC-Cy5 coactivator binding, 2 h; at 25.6 µM; active compounds read high; 100 = basal binding, no effect.
`CSc1nc(N)c(C#N)c(-c2ccccc2Cl)c1C#N`: the coactivator binding (% of control) was 214% [fluorescence artefact?] (active).

`CC(C)(C)n1nnnc1C(c1ccc(Cl)cc1)N1CCSCC1` (stereo not given): the coactivator binding (% of control) is 105% (inactive).

For `CCN1CCN(c2ncnc3c2oc2nc(C)c4c(c23)CC(C)(C)OC4)CC1`, the coactivator binding (% of control) was 95.8% (inactive).

For `O=C(NCc1ccccc1)C1CCCN(S(=O)(=O)c2cccs2)C1` (stereo not given), the coactivator binding (% of control) is 91.1% (inactive).

`COc1ccc(C(=O)Cn2nnc(-c3ccc(N4CCOCC4)cc3)n2)cc1OC`: the coactivator binding (% of control) was 240% (active).

For `CC1(C)CC(=O)C=C(N2CCCC2)C1`, the coactivator binding (% of control) is 101% (inactive).

Take `CCOC(=O)c1cnc(-n2nc(C)cc2C)nc1Nc1cccc(C(C)=O)c1`: the coactivator binding (% of control) was 868% [fluorescence artefact?] (active).

On to `Cc1ccc(S(=O)(=O)Oc2ccc(/C=N/NC(=O)c3c(Cl)cnn3C)cc2)cc1`, for which the coactivator binding (% of control) was 106% (inactive).

Consider `CC1CCN(C(=O)c2cc3nc(C4CC4)cc(C(F)(F)F)n3n2)CC1`, for which the coactivator binding (% of control) is 93.5% (inactive).

With `O=C(CN1CCCCC1)N1c2ccccc2Sc2ccc(C(F)(F)F)cc21`, the coactivator binding (% of control) is 113% (inactive).

As to `CCOc1ccc(NC(=O)CN(C)CC(=O)Nc2cccc(Cl)c2C)cc1OCC`, the coactivator binding (% of control) is 105% (inactive).

As for `COc1ccc(-c2nnc(SCC(=O)c3ccc4c(c3)OCCO4)o2)cc1`, the coactivator binding (% of control) is 335% [fluorescence artefact?] (active).

`Cc1ccc(-n2nc3cc(Cl)c(NC(=O)c4ccco4)cc3n2)cc1`: the coactivator binding (% of control) is 112% (inactive).

With `Cc1ccc(-c2csc(SCC(=O)Nc3cc(C)on3)n2)cc1`, the coactivator binding (% of control) is 98.5% (inactive).

Turning to `CCSc1nnc(NC(=O)c2ccc(C)cc2)s1`, the coactivator binding (% of control) is 95.5% (inactive).

For `Cc1cccc(C(=O)Nc2ccccc2N2CCN(c3ccc(F)cc3)CC2)c1`, the coactivator binding (% of control) was 97.2% (inactive).

With `CS(=O)(=O)N(CC(=O)N1CCN(c2cccc(Cl)c2)CC1)c1ccccc1`, the coactivator binding (% of control) was 118% (inactive).

Take `CCOc1ccc(N=C2NC(=O)S/C2=C\c2ccc(O)cc2)cc1`: the coactivator binding (% of control) is 179% (inactive).

Take `CCOC(=O)c1cc2cc(-c3c(C(=O)OCC)oc4cc(O)cc(O)c4c3=O)ccc2o1`: the coactivator binding (% of control) was 72.5% (inactive).

Take `Fc1ccc(-n2c(Cc3ccccc3)nnc2SCc2nc(-c3ccc(Cl)cc3)no2)cc1`: the coactivator binding (% of control) was 95.3% (inactive).

For `O=C(C(NS(=O)(=O)c1cccc2nsnc12)c1ccccc1)N1CCN(c2ccccc2)CC1` (stereo not given), the coactivator binding (% of control) is 102% (inactive).

Turning to `CSc1ccc(-c2c(C#N)c(N)nc3c2c(C)nn3-c2ccccc2)cc1`, the coactivator binding (% of control) is 210% [fluorescence artefact?] (active).

For the compound `CCOc1cccc(NC(=O)CC#N)c1`, the coactivator binding (% of control) was 101% (inactive).

As to `COc1ccc(C(c2nnnn2C2CCCCC2)N2CCN(c3ccccc3F)CC2)cc1` (stereo not given), the coactivator binding (% of control) was 87.6% (inactive).

For `Cc1cccc(S(=O)(=O)CC(=O)Nc2nc(-c3ccccc3)cs2)c1`, the coactivator binding (% of control) is 103% (inactive).
